Our source for the growth values is PubChem BioAssay (NCI).

Common to all, as to test: NCI-60 one-dose screen, 48 h (100 = growth as untreated, 0 = no growth, -100 = all killed)
For assay [1], the system named is SK-MEL-2 melanoma. The settings on record: 10 µM unless noted.
For assay [2], the system named is EKVX NSCLC. Conditions: 10 µM unless noted.
The test system of assay [3] is SN12C renal. Conditions: 10 µM unless noted.
Assay [4] has as its system UO-31 renal. The settings on record: 10 µM unless noted.
The test system of assay [5] is TK-10 renal. The settings on record: 10 µM unless noted.
The test system of assay [6] is CAKI-1 renal. The settings on record: 10 µM.
The subject of assay [7] is A498 renal. Conditions: 10 µM unless noted.
Assay [8] concerns CCRF-CEM leukemia. The settings on record: 10 µM unless noted.
The subject of assay [9] is MOLT-4 leukemia. Conditions: 10 µM unless noted.
Assay [10] relates to SR leukemia. The settings on record: 10 µM unless noted.
For assay [11], the system named is RPMI-8226 leukemia. The settings on record: 10 µM unless noted.
Assay [12] concerns OVCAR-8 ovarian. The settings on record: 10 µM unless noted.
Assay [13] concerns OVCAR-4 ovarian. The settings on record: 10 µM unless noted.
Assay [14] deals with SK-OV-3 ovarian. The settings on record: 10 µM unless noted.
Assay [15] relates to IGROV1 ovarian. The settings on record: 10 µM unless noted.
For assay [16], the system named is OVCAR-3 ovarian. Conditions: 10 µM unless noted.
The subject of assay [17] is HS 578T breast. Conditions: 10 µM unless noted.
For assay [18], the system named is NCI/ADR-RES ovarian. Conditions: 10 µM unless noted.
The subject of assay [19] is ACHN renal. Conditions: 10 µM unless noted.
Assay [20] deals with OVCAR-5 ovarian. The settings on record: 10 µM unless noted.

The panel holds about 83,000 compounds, 20% with a hit somewhere; the sample as a whole holds those more often.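 Interpretation: 100, growth as untreated; towards 0, rising growth inhibition; 0, no net growth; 0 to -100, cell death. Compounds scoring below 10 were considered active.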 Unmarked numbers belong to inactive results. Active and inactive are the calls of the source.

For `COc1cc(NS(=O)(=O)c2ccc(N)cc2)ncn1`, the growth was 160% in assay [1]; 102% in assay [2]; 93.8% in [3]; 86.2% in [4]; 130% in assay [5]; 94.6% in assay [6]. In addition, the growth in assay [7] was 106%; in assay [8], 105%; in assay [9], 99.6%; in assay [10], 97.2%; in assay [11], 109%; in [12] it was 102%. Moreover, the growth is 114% in [13]; 107% in [14]; 118% in assay [15]; 115% in assay [16]; 105% in [17]; 103% in assay [18].
For `Clc1ccc(CN2COc3c(ccc4cccnc34)C2)cc1Cl`, the growth in assay [1] is 11.8%; in assay [2] it was 1.43% (active); in assay [3], 19.4%; in [4], -55.4% (active); in assay [5] it was 25.9%; in assay [19], 4.57% (active). Moreover, the growth in assay [7] was 52.8%; in [8], -11.1% (active); in [12], -24% (active); in [20], 5.97% (active); in assay [13] it was 11.6%; in assay [14], 13.4%. The results for the growth in assay [16], in assay [17] and in [18] were -1.22% (active), 55.4% and -19% (active), respectively.
For `Oc1ccc(Cl)cc1Sc1cc(Cl)ccc1O`, the growth in [1] was 94.1%; in assay [2], 103%; in assay [3] it was 86.3%; in assay [4], 74.6%; in [5], 104%; in assay [19], 90.1%. For the same molecule, the growth in assay [8] was 96.7%; in assay [9], 80.9%; in [10], 90.4%; in [11], 86.3%; in [12], 90.8%; in assay [20], 100%. The growth is 70.2% in assay [13]; 106% in assay [14]; 77% in assay [16]; 108% in [17]; 101% in [18].
`COc1cc(Cn2cc3c(c2)-c2onc(CO)c2CC3)cc(OC)c1OC`: the growth in assay [1] is 90.2%; in assay [2], 90.3%; in assay [3] it was 94.3%; in assay [4], 68.4%; in assay [5], 96.4%; in assay [7] it was 97.5%. The growth in assay [8] was 91.3%; in assay [9], 95.8%; in assay [10], 71.8%; in assay [11], 79.1%; in assay [12] it was 98.7%; in assay [20] it was 103%. The growth in [13] was 98%; in [14] it was 112%; in [15], 96.6%; in [16], 99.4%; in [17] it was 80.3%.
For the molecule `CC(Cc1cccc(C(F)(F)F)c1)NCCOC(=O)c1ccccc1` (configuration not stated), the growth in [1] is 113%; in assay [2], 84.6%; in assay [3] it was 99.8%; in assay [4], 85.4%; in assay [5], 129%; in assay [6], 87.4%. In addition, the growth was 107% in assay [7]; 105% in [8]; 96.1% in assay [9]; 92.4% in assay [10]; 116% in assay [11]; 110% in assay [12]. Also, the growth in assay [13] was 110%; in [14], 106%; in assay [15] it was 105%; in [16], 115%; in [17], 101%; in assay [18] it was 92.9%.
On to `CC1CCc2cc(F)cc3c(=O)c(C(=O)O)cn1c23` (configuration not stated), for which the growth in [1] is 125%; in [2], 91.4%; in assay [3] it was 98.2%; in assay [4], 78.5%; in assay [5], 103%; in assay [6], 81%. Further, the growth in assay [7] was 88.1%; in assay [8], 109%; in [9] it was 97.3%; in assay [10], 95.4%; in assay [11], 105%; in assay [12], 97.5%. The growth is 111% in [13]; 108% in [14]; 109% in assay [15]; 114% in assay [16]; 103% in assay [17]; 94.8% in [18].
Regarding `c1coc(CSc2ncnc3nc[nH]c23)c1`, the growth in assay [1] is 105%; in assay [2], 103%; in [3] it was 102%; in assay [4], 86.5%; in [5] it was 125%; in assay [19], 106%. In addition, the growth was 90.8% in assay [7]; 107% in [11]; 90.3% in assay [12]; 103% in assay [20]; 99% in assay [13]; 95.7% in assay [14]. The growth in assay [15] was 97.1%; in assay [16] it was 107%; in assay [17] it was 106%; in [18], 106%.
For the molecule `CCCCNc1cc(C(=O)O)cc(S(N)(=O)=O)c1Oc1ccccc1`, the growth in assay [1] was 106%; in [2], 106%; in assay [3] it was 97.1%; in assay [4], 85.4%; in [5], 104%; in assay [6] it was 89.3%. In addition, the growth was 89.1% in [7]; 105% in [8]; 110% in assay [9]; 104% in assay [10]; 112% in assay [11]; 107% in [12]. Also, the growth in [13] was 105%; in [14], 108%; in assay [15], 109%; in assay [16], 115%; in assay [17] it was 98.5%; in assay [18] it was 99.1%.
